Bioassay records: PubChem, National Center for Advancing Translational Sciences (NCATS)
This is a sample that favours compounds with a hit; in the whole collection about 1% have one here.
WRN helicase inh: inhibitors of human WRN helicase | WRN helicase unwinding, fluorescent forked duplex, kinetic | Potency, µM (doses to about 114 µM), usual class: inhibitors | hit rate 0.46% among 360,000 | AID 651768; note: nearly all actives have a fitted effect of over 55% in size
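Kinetic fluorescence helicase assay: unwinding of a quenched forked DNA duplex (100 nM final) with 2 mM ATP final raises red fluorescence (525/598 nm). Compounds sat 15 min at room temperature with 20 nM WRN beforehand.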
BLM inh: inhibitors of human Bloom syndrome helicase BLM | P54132 | recombinant BLM DNA unwinding, fluorescence dequenching | Potency, µM (doses to about 56.1 µM), most hits filed as inhibitors | hit rate 0.2% among 350,000; note: nearly all actives have a fitted effect of over 35% in size
L3MBTL1 inh: L3MBTL1 (human) inhibition; Q9Y468; AlphaScreen L3MBTL1–H3K9me1 peptide binding; Potency, µM (top dose mostly 57.1 µM), most hits filed as inhibitors; hit rate 0.66% among 230,000; note: nearly all actives have a fitted effect of over 60% in size
Target sequence (Q9Y468 whole entry, looked up): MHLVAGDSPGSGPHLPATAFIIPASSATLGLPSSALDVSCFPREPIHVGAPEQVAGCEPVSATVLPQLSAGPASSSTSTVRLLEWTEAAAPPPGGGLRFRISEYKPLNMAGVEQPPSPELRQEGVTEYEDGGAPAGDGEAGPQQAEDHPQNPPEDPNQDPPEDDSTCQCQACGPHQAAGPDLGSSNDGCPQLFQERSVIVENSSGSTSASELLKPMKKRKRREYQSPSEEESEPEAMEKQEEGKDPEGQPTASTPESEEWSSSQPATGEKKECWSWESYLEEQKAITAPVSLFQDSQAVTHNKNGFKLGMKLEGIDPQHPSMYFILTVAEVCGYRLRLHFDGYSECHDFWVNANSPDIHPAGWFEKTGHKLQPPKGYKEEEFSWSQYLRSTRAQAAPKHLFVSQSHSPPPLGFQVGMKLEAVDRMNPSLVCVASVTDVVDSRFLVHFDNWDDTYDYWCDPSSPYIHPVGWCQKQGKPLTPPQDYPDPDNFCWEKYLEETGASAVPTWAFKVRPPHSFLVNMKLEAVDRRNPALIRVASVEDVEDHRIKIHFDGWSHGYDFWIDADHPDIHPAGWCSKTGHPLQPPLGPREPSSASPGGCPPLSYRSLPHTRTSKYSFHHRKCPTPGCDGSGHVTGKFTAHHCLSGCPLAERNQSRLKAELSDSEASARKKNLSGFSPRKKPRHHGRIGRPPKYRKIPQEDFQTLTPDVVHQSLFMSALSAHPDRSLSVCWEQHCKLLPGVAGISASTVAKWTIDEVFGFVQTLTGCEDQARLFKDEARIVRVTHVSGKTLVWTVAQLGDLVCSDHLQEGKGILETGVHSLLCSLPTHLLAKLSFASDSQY
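Displacement of a biotinylated histone H3(1-15) peptide monomethylated at Lys9 (75 nM) from L3MBTL1 (50 nM) was measured by AlphaScreen after a 30 min room-temperature compound incubation; cefsulodin titration served as intraplate control.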
APEX1 inh: APE1 (human) endonuclease inhibition. P27695. recombinant APE1, TAMRA/BHQ-2 abasic DNA cleavage fluorescence. Potency, µM (series often up to 65.8 µM), hits mostly inhibitors. hit rate 0.35% among 350,000. AID 2517; note: nearly all actives have a fitted effect of over 55% in size
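Substrate: short duplex with […] THF abasic site, 5'-TAMRA and 3'-BHQ-2, 50 nM final. APE1 at 0.75 nM, preincubated 15 min RT with compound. Fluorescence increase from first to third read measured activity.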
FEN1 inhibitor: human FEN1 inhibition; hit rate 0.35% among 390,000; Potency, µM (titrated, usually from 114 µM), most hits filed as inhibitors; P39748; Recombinant FEN1 flap cleavage, fluorescence, 15 min; note: nearly all actives have a fitted effect of over 65% in size
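Nuclease activity of 10 nM FEN1 was measured after 15 min of room-temperature exposure to titrated compounds, by adding 50 nM flap substrate and reading plates at 0 and 15 min.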
RECQ1 helicase: blocks DNA unwinding by human RECQ1 | P46063 | RECQ1 DNA unwinding, red fluorescence kinetic read | Potency, µM (series often up to 57.3 µM), actives largely listed as inhibitors | hit rate 0.54% among 240,000 | AID 2549; note: nearly all actives have a fitted effect of over 30% in size
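50 nM RECQ1T1 preincubated 15 min with compound in Tris pH 8.0 buffer with MgCl2, DTT, Tween-20 and 2.5 ug/ml poly(dI-dC); started with 200 nM TAMRA/BHQ-2 forked duplex and 2 mM ATP. Unwinding read as fluorescence (525/598 nm), two reads 2 h apart.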
Numbers stand for hits; n = inactive; u = inconclusive; x = not tested or not shown; [ ] = dose if it differs, or a comment. Calls come from the whole dose curve; as a rule, active = well fitted curve in the direction sought with a large enough effect; inconclusive = small, poorly fitted or top-dose-only effect, or another doubt; inactive = no such curve, though single readings can be large; an effect the other way counts as inactive or inconclusive.

SMILES	WRN helicase inh	BLM inh	L3MBTL1 inh	APEX1 inh	FEN1 inhibitor	RECQ1 helicase
CC(C)C[C@H](NC(=O)[C@@H]1CCCN1C(=O)[C@H](CO)NC(=O)[C@H](Cc1ccccc1)NC(=O)CNC(=O)[C@@H]1CCCN1C(=O)[C@@H]1CCCN1C(=O)[C@@H](N)CCCN=C(N)N)C(=O)O	x	n	x	0.5µM	x	n
CC1(C)c2ssc(=S)c2-c2ccccc2N1C(=O)CSC1=NCCS1	n	n	14µM	n	n	n
CC(C)(C)OC(=O)NC(Cc1ccccc1)C(O)c1ccco1 (stereo not given)	x	n	x	u	n	n
Cc1cc(C)n2nc(SCC(=O)Nc3ccc(F)c(F)c3F)nc2n1	n	x	n	n	n	x
CC/C(=N\Nc1ccccc1[N+](=O)[O-])c1ccc(O)cc1	n	n	25.1µM	n	n	u
C/C(=N\NC(=O)c1c[nH]c2ccccc12)c1ccccn1	n	n	8.91µM	n	n	n
COc1cc2nc(N3CCCN(C)CC3)nc(N3CCN(C)CC3)c2cc1OC	x	x	x	x	n	x
CCn1c2ccccc2c2cc(NC(=O)COC(=O)c3ccccc3F)ccc21	n	n	n	n	n	n
CCOCCCNCc1ccc(OC)cc1	n	n	x	n	n	n
Cc1ccnc(NS(=O)(=O)c2ccc(NC(=O)C3CCCCC3)cc2)n1	n	n	n	n	n	n
c1coc(-c2ccc3nncn3c2)c1	18µM	x	x	x	x	x
C/C(=N/NC(=O)c1cc(O)c(O)c(O)c1)c1ccc([N+](=O)[O-])cc1	u	n	18µM	n	u	n
Cc1cccc2c1NC(=O)C2=O	28.2µM	x	x	x	u	x
O=c1cc(-c2ccc(O)c(O)c2)oc2cc(O)c([C@@H]3O[C@H](CO)[C@@H](O)[C@H](O)[C@H]3O)c(O)c12	n	n	u	n	u	n
Cc1ccc(NC(=O)c2c3c(nc4ccccc24)CCC3)cc1	n	n	n	n	n	n
CC1CN(S(=O)(=O)c2ccc(C(=O)Nc3nccs3)cc2)CC(C)O1 (stereo not given)	n	n	n	n	n	n
O=CN/C=C/c1cc(O)ccc1O	n	n	16µM	10µM	18µM	n
N#Cc1c(Cl)nsc1NCCN1CCOCC1	n	n	x	n	n	x
Nc1nc2ccccc2cc1C(=O)NCCCCc1ccccc1	n	x	x	x	x	x
CNc1ccc(-c2cccc([N+](=O)[O-])c2)cn1	n	x	x	x	x	x
Cc1ccc(CNC(=O)CCCn2c(=O)c3ccccc3n(Cc3ccccc3C)c2=O)cc1	x	n	x	x	n	x
C=CC1=C(C)C2=CC3=NC(=C(CC(=O)[O-])C4=NC(=C(C)C4=C([O-])[O-])C=c4[n-]c(c(C)c4CC)=CC1=N2)C(CCC(=O)[O-])C3C.[Cu+2].[Na+].[Na+].[Na+] (stereo not given)	x	x	x	0.4µM	x	x
CN(C)S(=O)(=O)c1ccc(C(=O)OCc2nnc(-c3ccccc3)o2)cc1	n	n	n	n	n	n
CC(Sc1nnc(COc2ccccc2)n1Cc1ccccc1)C(=O)O (stereo not given)	n	n	n	n	n	n
Cc1ccc2onc(CC(=O)N(C)c3ccccc3)c2c1	x	n	x	x	n	x
SMILES	WRN helicase inh	BLM inh	L3MBTL1 inh	APEX1 inh	FEN1 inhibitor	RECQ1 helicase
CC(C)C(=O)NC(c1ccccc1)c1cc([N+](=O)[O-])c2cccnc2c1O (stereo not given)	u	n	10µM	n	n	n
COc1cc2ccc(=O)oc2c(O)c1O	n	n	x	u	8.9µM	n
C[n+]1ccc(/C=C/c2ccc(F)cc2)c2ccccc21	x	x	x	x	n	x
CCCCC1(C)OC(=O)C(=Cc2ccc(N(CC)CC)cc2)C(=O)O1 (stereo not given)	u	n	n	n	n	n
O=C(CCN1CCCCC1)c1ccc2c(c1)OCCO2	n	n	n	n	n	n
Cc1ccc(-c2nn(-c3ccccc3)cc2/C=C2\SC(=S)N(CC(=O)O)C2=O)cc1	n	n	n	u	n	n
CCN1C/C(=C/c2ccc(N3CCOCC3)cc2)C(=O)/C(=C/c2ccc(N3CCOCC3)cc2)C1	79µM	n	n	n	79µM	n
COC1=CC(=O)C(O)=C(CCCCCCC/C=C/CCCCCCCC2=C(O)C(=O)C=C(OC)C2=O)C1=O	35µM	x	x	x	20µM	x
O=C1C(=Cc2cn(-c3ccccc3)nc2-c2ccc(OCc3ccccc3F)cc2)SC(=S)N1CCS(=O)(=O)O	32µM	x	x	x	x	x
COc1cc([C@H]2c3[nH]c4ccccc4c3C[C@H]3C(=O)N4[C@@H](c5cc(OC)c(OC)c(OC)c5)c5[nH]c6ccccc6c5C[C@H]4C(=O)N23)cc(OC)c1OC	n	n	n	n	n	n
O=c1c([N+](=O)[O-])c(O)c2ccccc2n1Cc1ccccc1	n	n	x	n	11µM	x
CCCCn1c(O)c(/C=C/C=C/C=Nc2ccccc2)sc1=S	n	n	n	n	n	32µM
Fc1ccc(C[n+]2csc3ccccc32)cc1	56µM	n	n	n	n	n
CCCCN(C)CCNC(=O)Cn1ncc2c3ccccc3n(CCC)c2c1=O	x	n	x	x	n	x
O=C1C(CN2CCCC2)CCCC1CN1CCCC1 (stereo not given)	n	x	x	x	n	x
CCn1cc(CCC(=O)O)c(C)n1	n	n	n	n	n	n
